Screening data: PubChem, National Center for Advancing Translational Sciences (NCATS)
JMJD2E inh: qHTS Assay for Inhibitors of Human Jumonji Domain Containing 2E (JMJD2E) | Lysine-specific demethylase 4E (Homo sapiens), B2RXH2 | JMJD2E catalytic domain, FDH-coupled NADH fluorescence (FDH is formaldehyde dehydrogenase) | Potency, µM (top dose mostly 57.1 µM), inactives show top-dose activity change, negative = inhibition, hits mostly inhibitors | 230,000 tested, 1.6% active | AID 2147, 2009; active = well fitted inhibition curve with a large enough effect, not every such curve was filed as active; inconclusive = small, poorly fitted or top-dose-only effect, or another doubt; inactive = no such curve, though single readings can be large or run the other way;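 note: 0% = wells with enzyme and -100% = buffer wells without enzyme; nearly all actives have a fitted effect of over 50% in size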
Tau fluor counter: Counterscreen qHTS for Inhibitors of Tau Fibril Formation, Fluorescence Polarization; tau K18 P301L Alexa594 fluorescence, heparin fibrillization; Potency, µM (doses to about 57.7 µM), for inactives: at the highest dose activity change, negative = decrease; 280,000 tested, 0.93% active; AID 1463, 2008; note: nearly all actives have a fitted effect of over 55% in size
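Human K18 P301L tau (15 uM unlabeled plus 0.24 uM Alexa 594-labeled, final) in 100 mM sodium acetate pH 7 was mixed with compound and 20 uM heparin and incubated 6 hr at 37 C.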
Tau ThT inhib: qHTS for Inhibitors of Tau Fibril Formation, Thioflavin T Binding | recombinant tau K18 P301L, heparin-induced fibrillization, ThT fluorescence | Potency, µM (highest dose often 57.4 µM), for inactives: at the highest dose activity, negative = inhibition, actives largely listed as inhibitors | 270,000 tested, 2.1% active | AID 1460, 2008; note: nearly all actives have a fitted effect of over 55% in size
Target sequence (P10636 561-689 P618L limits assumed): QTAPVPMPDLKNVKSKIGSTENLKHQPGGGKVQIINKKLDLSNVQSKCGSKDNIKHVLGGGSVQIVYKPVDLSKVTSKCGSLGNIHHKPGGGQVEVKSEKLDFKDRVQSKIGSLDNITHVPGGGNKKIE
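ThT emission at 510 nm, taken 1 hr after adding 30 uM dye, quantifies aggregates formed when 20 uM heparin acts on human tau K18 P301L for 6 hr at 37 C.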
TRb-SRC2 inh: qHTS for Inhibitors of the Interaction of Thyroid Hormone Receptor and Steroid Receptor Coregulator 2; TRbeta-SRC2 peptide binding, fluorescence polarization; receptor liganded with 1 µM T3; 280,000 tested, 0.065% active; Potency, µM (highest dose often 106 µM), for inactives: at the top dose activity change, negative = inhibition, actives largely listed as inhibitors; AID 1469, 2008;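 note: plate controls were bound peptide for no effect and peptide without receptor for full effect; nearly all actives have a fitted effect of over 50% in size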
Target sequence (P10828 whole entry, looked up): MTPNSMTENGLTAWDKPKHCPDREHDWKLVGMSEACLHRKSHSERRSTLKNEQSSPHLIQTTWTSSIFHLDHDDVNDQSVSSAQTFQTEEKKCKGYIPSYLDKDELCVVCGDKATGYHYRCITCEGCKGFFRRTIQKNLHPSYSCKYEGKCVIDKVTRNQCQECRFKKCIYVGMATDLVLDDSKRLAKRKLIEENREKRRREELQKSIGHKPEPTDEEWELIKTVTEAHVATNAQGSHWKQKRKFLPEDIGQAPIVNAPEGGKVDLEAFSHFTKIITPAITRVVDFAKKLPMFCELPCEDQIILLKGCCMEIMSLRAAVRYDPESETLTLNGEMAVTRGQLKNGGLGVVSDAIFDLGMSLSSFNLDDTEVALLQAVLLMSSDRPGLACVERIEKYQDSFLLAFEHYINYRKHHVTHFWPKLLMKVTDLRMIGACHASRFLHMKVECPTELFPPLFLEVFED
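Polarization signal, normalized between peptide-alone and full complex controls, measured compound effects on T3-liganded human TRb LBD (0.6 uM) binding 20 nM Texas Red SRC2 peptide after 5 hr.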
Tau FP inhib: qHTS for Inhibitors of Tau Fibril Formation, Fluorescence Polarization; Potency, µM (titrated, usually from 57.7 µM), without a hit: top-dose activity, negative = inhibition, actives largely listed as inhibitors; 280,000 tested, 0.39% active; K18 P301L tau heparin fibrillization, Alexa594 FP, 6 h; AID 1468, 2008; note: nearly all actives have a fitted effect of over 55% in size
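Compound effects on tau fibrillization are measured by Alexa 594 fluorescence polarization (ex 555, em 632 nm). K18 P301L tau is used at 15 uM with 0.24 uM labeled tracer, and 20 uM heparin induces aggregation over 6 hr at 37 C.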
TexasRed fluor: Total Fluorescence Counterscreen for Inhibitors of the Interaction of Thyroid Hormone Receptor and Steroid Receptor Coregulator 2; Potency, µM (highest dose often 106 µM), without a hit: top-dose fluorescence change, negative = quenching; TRb/SRC2 Texas Red total fluorescence interference; 280,000 tested, 0.29% active; active = well fitted curve in either direction with a large enough effect; inconclusive = small, poorly fitted or top-dose-only effect
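Human TRβ ligand-binding domain (0.6 uM) and Texas Red SRC2 peptide (20 nM) in Tris buffer with 1 uM T3 and 5% DMSO were incubated with pinned compound for 5 hr at ambient temperature. Total fluorescence was computed as S + 2P (555/632 nm).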
* marks the source's active call; other numbers are inactive results; ? = inconclusive; · = no result given; ! = a repeat was not active; [ ] = dose if it differs, or a comment. Hits are enriched below; roughly 3.5% of the tested compounds scored in any of these assays. Unless noted, calls come from the whole dose curve; as a rule, active = well fitted curve in the direction sought with a large enough effect; inconclusive = small, poorly fitted or top-dose-only effect, or another doubt; inactive = no such curve, though single readings can be large; an effect the other way counts as inactive or inconclusive. Unless noted, % is set by controls: 0 for no effect and ±100 for the full control effect; potency is the fitted concentration of half-maximal effect.

SMILES	JMJD2E inh	Tau fluor counter	Tau ThT inhib	TRb-SRC2 inh	Tau FP inhib	TexasRed fluor
O=C(O)C1CSC(c2ccc3c(c2)OCO3)N1 (stereo unspecified)	?	-15%	?	6%	?	-2%
CCOc1ncccc1C(=O)OCC(=O)NCc1ccc2c(c1)OCO2	0%	-3%	-1%	-5%	-4%	-3%
CCOC(=O)N1CCN(C(=O)C2CCN(S(=O)(=O)CC)CC2)CC1	5%	25µM*[quencher]	8%	-3%	?	-2%
CCOP(=O)(OCC)C(C#N)=C1SCN(c2ccc(Cl)cc2)CS1	2%	-25%	2µM*	-4%	?	2%
Cc1ccc(C(=O)c2c(C)oc3c2C(=O)C(=O)c2ccccc2-3)cc1	6%	-27%	3.5µM*	?	?	-7%
Cc1ccc(C(C)C)c(OCc2ccc(C(=O)N/N=C/c3cccc(O)c3O)cc2)c1	4.5µM*	?	?	-2%	-7%	-4%
COc1ccc(N/C=C2\CCOC2=O)cc1	3%	0%	-22%	-1%	1%	-2%
COc1cc(Nc2nc(-c3ccccc3)c3cc(C)ccc3n2)cc(OC)c1OC	-6%	?	16µM*	2%	?	-5%
CCc1nnc(NC(=O)c2sc3nc4c(cc3c2N)CCCCC4)s1	?	-18%	1.4µM*	-6%	17%	-6%
CCCC(=O)Nc1nc(C)c(-c2csc(Nc3cc(OC)ccc3OC)n2)s1	?	14µM*[quencher]	?	-2%	?	-5%
Cc1ccc(Cn2c(=O)c3cccnc3n(CC(=O)Nc3cccc(C(F)(F)F)c3)c2=O)cc1	2%	-10%	13%	0%	18µM*!	?
FC(F)(F)c1nc(=S)c2ccccc2[nH]1	10µM*	-2%	?	-5%	-18%	0%
CCOc1cc(C(C#N)N2CCCCC2)ccc1OC (stereo unspecified)	-13%	-2%	-4%	0%	3%	0%
CN(C)CCOc1cc(Cl)cc(Cl)c1	-3%	3%	1%	-8%	?	3%
CNC(=O)Nc1cccc(-c2cc(-c3c(Cl)cccc3Cl)no2)c1	?	?	-2%	13%	22µM*	0%
COc1ccc2c(c1)CC/C(=C\Nc1ccc3c(c1)OCO3)C2=O	?	14µM*[quencher]	1.3µM*	-9%	?	8%
Cn1cnnc1Sc1ccc(C(=O)OCC(=O)Nc2ccccc2)cc1[N+](=O)[O-]	5%	-15%	-12%	6%	5%	-2%
CN1CCc2c(sc(/N=C/c3c[nH]c4ccccc34)c2C#N)C1	?	?	14µM*	9%	?	5%
CCCc1cc(-c2[nH]ncc2-c2ccc(C(=O)OCC)o2)c(O)cc1O	?	14µM*[quencher]	-14%	6%	?	-4%
N#CC1=C(N)C(C#N)(C#N)C(c2cccnc2)C2CCCC=C12 (stereo unspecified)	?	-7%	?	3%	?	6%
CCCc1ccc(OC(=O)c2ccc(O)cc2Cl)cc1	3%	?	?	4%	28µM*	-5%
CC(C)(C)c1ccc(CNc2cc(N3CCOCC3)ccc2[N+](=O)[O-])cc1	-15%	4µM*[quencher]	7.1µM*	-21%	28µM*	-26%
O=C(NN1C(=O)C2C(C1=O)C1C=CC2C12CC2)c1cccnc1 (stereo unspecified)	-3%	-2%	-1%	-6%	-7%	-3%
COc1cccc(/C=C/C(=O)Nc2ccc(N3CCOCC3)cc2)c1OC	-8%	?	5.6µM*	3%	2%	-3%
O=C(c1ccc2c(c1)OCO2)[C@@H]1[C@@H]2C(=O)N(C3CCCCC3)C(=O)[C@@H]2C2c3ccccc3C=CN21 (stereo partly specified)	?	?	28µM*	-15%	?	-1%
SMILES	JMJD2E inh	Tau fluor counter	Tau ThT inhib	TRb-SRC2 inh	Tau FP inhib	TexasRed fluor
O=C(CN1CCOCC1)NNc1c2ccccc2nc2ccccc12	?	-19%	?	-4%	2%	-3%
COc1ccc(C(C)C)cc1S(=O)(=O)NCCc1c(C)[nH]c2c(Cl)cccc12	·	?	?	-23%[53 µM]	2%	-77%[53 µM]
O=C(O)c1cccnc1C(=O)O	2µM*	-19%	-15%	5%	?	-5%
CC(=O)Oc1cc2oc(=O)c3c(c2cc1Cl)CCC3	?	?	14µM*	-8%	18µM*	-6%
O=C(NC(=S)Nc1ncccn1)c1ccc(Cl)cc1Cl	-4%	-1%	-6%	4%	3%	-2%
CC1(C)OC2C[C@](O)(C(N)=O)C[C@H](O)[C@H]2O1 (stereo partly specified)	-3%	-19%	-10%	-3%	-6%	0%
O=C(CCC(=O)N/N=C/c1c[nH]c2ccccc12)NCc1ccccc1	-4%	-11%	-8%	-6%	8%	0%
Cc1ccc(C2NC(=O)c3c(sc(C)c3C)N2)c(O)c1 (stereo unspecified)	?	?	?	-11%	-13%	-1%
CC(C)Oc1ccc(CNS(=O)(=O)c2ccc(-c3cc(C(F)(F)F)on3)s2)cc1	·	-2%	-3%	-4%	-6%	-1%
CCOC(=O)N/N=C(/C)c1cccc(-n2cnnn2)c1	5%	0%	-3%	-6%	0%	0%
CCC(=O)NC1=C(Cl)C(=O)C(NC(=O)CC)=C(Cl)C1=O	?	?	2µM*	8%	3.5µM*	0%
CC1(OC(=O)CCc2ccccc2)C(=O)C=C2C=C(c3ccc(C#N)cc3)N(C3CCCCC3)C=C2C1=O (stereo unspecified)	28µM*!	-5%[11.6 µM]	?	-3%[11.2 µM]	3%[11.6 µM]	-3%[11.2 µM]
O=C1c2ccccc2C(=O)N1c1cccc(-c2csc(Nc3ccc4c(c3)OCO4)n2)c1	-8%	7.9µM*[quencher]	8.9µM*	-1%	?	-5%
CCc1ccc(NS(=O)(=O)c2ccc3[nH]cc(C(=O)N4CCCCCC4)c(=O)c3c2)cc1	·	?	-12%	0%	-10%	1%
